The sample as a whole holds a higher share of hits than the screen did.
VCAM1 pot: enhances TNF alpha induced VCAM1 expression in HUVEC. HUVEC TNFa-stimulated VCAM-1 immunofluorescence, high-content imaging; scaled per plate to unstimulated/TNFa-only wells. activation, % at 2 µM. 93,000 compounds, 0.19% hits. AID 808;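 active means activation above the screen mean plus 3 SD, with well images confirming the hit on visual review, cut at about 28% in these data, passing the limit was not always enough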;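 further: signal is the number of cytoplasmic VCAM-1 stained grains per positive cell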
VCAM1 pot confirm: potentiators of TNFa-induced VCAM1 expression, confirmation, imaging, HUVEC, triplicate retest; HUVEC TNFa-stimulated VCAM-1 immunofluorescence imaging; activation, % at 2 µM; 230 tested, under 10 active; shares compounds with VCAM1 pot;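 active means activation above 30% in triplicate retests at 2 µM, then confirmed by visual review of the well images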;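 further: scaled per plate between unstimulated and TNFa-stimulated DMSO control wells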
The depositor's hits bear a star; ? = inconclusive.

SMILES | VCAM1 pot | others
O=S(=O)(Nc1ccc(-n2cccc2)cc1)c1ccccc1 | -39.5
CN(c1cccc(NC(=O)CN(c2ccc(C34CC5CC(CC(C5)C3)C4)cc2)S(C)(=O)=O)c1)S(C)(=O)=O | 0.9
CC(C)COC(=O)n1c(SCC(=O)N(C)C)nc2ccccc21 | 16.3
CCOC(=O)c1c(C)c(C(=O)N2CCc3ccccc3C2)c(C)n1CC | 6.9
O=C(CCCCCN1C(=O)CCC1=O)Nc1ccc2c(c1)OCCO2 | -17.1
Brc1ccc(-c2nc(N/N=C/c3cccnc3)c3ccccc3n2)cc1 | -41.0
CCc1noc(C)c1C(=O)Nc1sc(C(=O)N(C)C)c(C)c1C(=O)OC | -1.6
CCN1C(=O)/C(=C/c2cn(C)nc2C)SC1=S | 53.4* | VCAM1 pot confirm=-4.9
CC(=O)c1ccc(NS(=O)(=O)c2cccc(C)c2)cc1 | 72.5* | VCAM1 pot confirm=-7.7
CN(C)S(=O)(=O)N(CC(=O)Nc1cccc(F)c1)c1ccccc1 | -4.4
CC(=O)Oc1ccc(C(=O)Nc2ccc3c(c2)C(=O)N(CCC(=O)O)C3=O)cc1 | -5.2
O=C(CSc1nc2ccccc2[nH]1)Nc1cc(C(F)(F)F)ccc1N1CCOCC1 | -2.9
CCOC(=O)c1ccc(-n2nc(C(F)(F)F)c3c(C)cc(=O)oc32)cc1 | 57.1*
COc1ccc(CS(=O)(=O)/C(Cl)=C(/Cl)C(=O)Nc2ccc(OC)nc2)cc1 | -41.8
CCCCS/C(=C(/C#N)C(N)=O)c1cc2c([nH]1)CCCC2 | 1.2
COc1ccc(C(C)(C)C)cc1S(=O)(=O)N1CCN(C)CC1 | -92.6
O=C(CSc1nc2ccccc2[nH]1)Nc1ccccc1N1CCOCC1 | 48.4* | VCAM1 pot confirm=-5.8
O=C(NCCCCCCNC(=O)C1CCCC1)C1CCCC1 | 19.3
CCOc1ccc(S(=O)(=O)N(CC(=O)N/N=C/c2cccs2)c2ccc(C)cc2)cc1 | 8.9
Cc1nc(Nc2ccccc2)[nH]c(=O)c1CCC(C)C | ? | VCAM1 pot confirm=2.6
N#Cc1c(-n2cccc2)cccc1-n1cccc1 | 5.9
CCOC(=O)C1CCN(C(=O)C2CCN(c3nc4ccc(OC)cc4s3)CC2)CC1 | 114.0* | VCAM1 pot confirm=-3.2
CCOC(=O)Cn1nc(C)n(-c2ccc(C(C)C)cc2)c1=O | 3.7
O=C(O)c1cn(-c2ccccc2)nc1-c1ccncc1 | 5.4
Cn1c(=O)c2c(ncn2CC(=O)Nc2nc3ccc(F)cc3s2)n(C)c1=O | -2.1
SMILES | VCAM1 pot | others
CN(C)NC1CCS(=O)(=O)C1 (stereo unspecified) | -1.2
COc1cccc2c(=O)n(CC(=O)Nc3ccccc3F)ccc12 | -7.9
Cc1ccc(N2CC(C(=O)Nc3ccccc3C(=O)NC3CCCCC3)CC2=O)cc1C (stereo unspecified) | 19.3
COc1ccc(C(=O)OCC(=O)NCc2ccco2)cc1S(=O)(=O)N1CCN(c2cccc(Cl)c2)CC1 | -8.9
CC(=O)N(Cc1ccccc1)c1ncc2c(n1)c(=O)c(C#N)c1ccccn12 | -9.7
CC1=Nc2ccc(C)cc2N(Cc2ccccc2)C(=O)C1 | -4.4
Cc1cc(C(=O)CSc2nnc(Cc3ccccc3)o2)c(C)n1Cc1ccc2c(c1)OCO2 | 53.5* | VCAM1 pot confirm=-8.7
Cn1c(NCc2c[nH]c3ccccc23)nc2ccccc21 | -57.5
CCOC(=O)C(O)(CC(=O)c1ccc(OC)cc1)C(F)(F)F (stereo unspecified) | 4.7
Cn1c(Sc2ccc(C(F)(F)F)cc2[N+](=O)[O-])nnc1-c1ccccc1 | 0.7
N#CC1=C(N)Oc2n[nH]c(-c3ccccc3)c2C1c1cccnc1 (stereo unspecified) | 94.0* | VCAM1 pot confirm=-14.1
CCOC(=O)COc1ccc(S(=O)(=O)NCCC2=CCCCC2)cc1 | 48.1* | VCAM1 pot confirm=-6.4
COc1cccc(-c2cc(N)nn2C(=O)Nc2ccc(Cl)cc2)c1 | -8.4
CS(=O)(=O)N1CCN(C(=O)c2ccc(Br)s2)CC1 | 7.4
C/C(Sc1nnc(Cc2ccccc2)o1)=C(/O)c1ccccc1 | 5.9
Cc1cc2n(n1)SC(Nc1ccc(F)c(Cl)c1)N2 (stereo unspecified) | -44.9
C=CCn1c(SCc2ccccc2C#N)nnc1-c1ccccc1O | -2.6
Cc1cccc(NC(=O)c2sc3nc(-c4ccccc4)cn3c2C)n1 | 41.6* | VCAM1 pot confirm=-12.2
CC(C)Oc1ccc(C(=O)NCc2ccco2)cc1 | 0.7
c1ccc(CC2CCN(c3nc(N4CCOCC4)nc(N4CCOCC4)n3)CC2)cc1 | -20.8
CC(C)[C@H](NC(=O)Nc1ccccc1F)C(=O)O | -7.6
COc1ccc(C(C#N)(CCC#N)CCC#N)cc1OC | 36.8* | VCAM1 pot confirm=-18.7
Cn1nc(C(=O)NCC2CCCO2)c2ccccc2c1=O (stereo unspecified) | -95.0
CC1OC(Nc2cccc3ccccc23)C(O)C(O)C1O (stereo unspecified) | ? | VCAM1 pot confirm=-0.5
Cn1c(CN2CCOCC2)nnc1SCC(=O)Nc1nccs1 | -10.9
SMILES | VCAM1 pot | others
Cc1ccccc1-c1nc(CN2CCC(C(=O)NCCCN3CC(C)CC(C)C3)CC2)c(C)o1 (stereo unspecified) | -42.8
CCN(CC)S(=O)(=O)c1ccc(NC(=O)C(C)N(c2ccccc2)S(C)(=O)=O)cc1 (stereo unspecified) | 37.7
COc1ccccc1NS(=O)(=O)CC12CCC(CC1=O)C2(C)C (stereo unspecified) | -2.2
Cc1ccc(SCC(=O)NCc2cccnc2)cc1 | -8.0
O=C(COC(=O)c1cccnc1Cl)c1cccc(Cl)c1 | -2.8
CC(=O)/C(=N/Nc1cccc(C)c1)N1CCOCC1 | 0.9
Cc1ccc(NC(=O)c2ccco2)c(NC(=O)CN2C(=O)c3ccccc3C2=O)c1 | 5.4
COC(=O)CSc1nnc(C)n1-c1cccc(C#N)c1 | -5.9
COC1(c2ccccc2)NC(=S)NN=C1c1ccccc1 (stereo unspecified) | -100.0
O=C(NC1CCSC1=O)c1cccc(C(=O)NC2CCSC2=O)c1 (stereo unspecified) | -1.3
Cc1ccc(-c2nc(C#N)c(NCCN3CCCCC3)o2)cc1 | 43.5* | VCAM1 pot confirm=-17.0
CCc1nnc(NC(=O)c2ccc3c(c2)C(=O)N(CC(C)C)C3=O)s1 | -14.3
C/C(NC(=O)c1cccs1)=C1\C(=O)C[C@@H]2[C@H]1C2(C)C | 0.6
Cc1ccc(C(=O)Nc2c(-c3cccs3)c(=O)c3ccccc3n2C)cc1 | -2.7
NC(=O)c1oc2ccccc2c1NC(=O)CN1CCCCC1 | 5.9
O=C(CCn1nnc(-c2cccs2)n1)N1CCc2ccccc2C1 | 35.5* | VCAM1 pot confirm=2.2
CCCCCCCC1CC(CSc2ncn[nH]2)OC1=O (stereo unspecified) | 88.9* | VCAM1 pot confirm=-14.4
CCCNS(=O)(=O)c1ccc(NC(=O)c2ccccn2)cc1 | -3.4
O=C(NCc1ccco1)c1sc2cc(Cl)ccc2c1Cl | 64.3* | VCAM1 pot confirm=-12.8
CCC(=O)NC(Nc1cccc(C)n1)(C(F)(F)F)C(F)(F)F | 6.0
Cc1ccccc1/C(N)=N/OC(=O)/C=C/c1ccccc1 | 38.0* | VCAM1 pot confirm=-12.8
CCOC(=O)C1CCN(Cc2c(F)cccc2Cl)CC1 | 6.6
O=C1CC(c2ccccc2)CN1S(=O)(=O)c1ccccc1 (stereo unspecified) | -6.1
Cc1ccc(NC(=O)COC(=O)c2ccn(C)n2)cc1 | ? | VCAM1 pot confirm=-17.7
CC(=O)Nc1c(C(=O)N2CCCCCC2)cnn1-c1ccccc1Cl | -12.3
C1=C(CCNCC2CC2)CCCC1 | 0.4
Cc1cc(C)n(-c2ccc(C(=O)OCC(=O)Nc3ccc(Cl)c(S(=O)(=O)N(C)C)c3)cc2)n1 | 0.3
Cn1c(/N=C/c2c[nH]c3ccccc23)nc2ccccc21 | -6.4
